Source: PubChem BioAssay AID2275 (Broad Institute, 2010)
About 190 (0.63%) of roughly 30,000 compounds were called active. No stated cut-off is given here; in the data, active means viability loss activity score above about 50%; inconclusive means no clear call, values can overlap the other calls; inactive means below about 35%. Many of the other results were omitted from the sample, so actives are more common in it than they were.

Experiment: BJeLR cell viability loss, primary screen, luminescence, CellTiterGlo ATP (AID 2275);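 further: higher score means fewer live cells and less ATP luminescence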
Conditions: BJeLR fibroblasts viability, 48 h, stronger effect = higher value, HRASV12, hTERT and SV40 LT/ST transformed, concentration not given here
For `OC(CN1CCN(C2c3ccccc3-c3ccccc32)CC1)c1ccccc1` (centres undefined), the viability loss activity score was 0.265% (inactive). With `C[C@@H]1CN([C@H](C)CO)C(=O)c2cc(NS(=O)(=O)c3cccs3)ccc2O[C@H]1CN(C)Cc1ccncc1` the viability loss activity score was 1.52% (inactive). In the case of `COc1cc(S(=O)(=O)N2CCCCCCC2)ccc1-n1cnnn1`, the viability loss activity score is reported as -2.51% (inactive). For `COC(=O)C1=C(C)N(C)C(=S)NC1c1ccccc1` (centres undefined), the viability loss activity score was -3.34% (inactive). With `CC1=C(C(=O)OCc2ccccc2)OC(N)=C(C#N)C1c1ccc(F)cc1` (centres undefined) the viability loss activity score was 1.52% (inactive). With `NNC(=O)CN1C(c2ccc(Cl)cc2)=Nc2ccc(Cl)cc2C1c1ccccc1` (centres undefined) the viability loss activity score was 4.53% (inactive). With `COc1ccc(C(=O)NCc2cc3cc(Cl)ccc3[nH]2)cc1COc1ccccc1Cl` the viability loss activity score was 13.4% (inactive). For `CCn1cc(C(=O)NC2CCCC(C)C2C)c2cc(OC)c(OC)cc2c1=O` (centres undefined), the viability loss activity score was 2.08% (inactive). For `O=C(CSc1ccccn1)NCc1ccccc1`, the viability loss activity score was -3.11% (inactive). With `CCOC(=O)C1CCN(C(=O)CN2C(=O)c3ccccc3C2=O)CC1` the viability loss activity score was -3.08% (inactive). For `CN(Cc1ccccc1)C(=O)c1cc(-c2ccc(Cl)cc2)on1`, the viability loss activity score was 3.08% (inactive). For `Cc1ccccc1OC1C(=O)N(CCc2ccc(F)cc2)C1c1ccc2c(c1)OCO2` (centres undefined), the viability loss activity score was 0.258% (inactive). With `Cc1cccc(C)c1N=C1Oc2ccccc2NC1(C)c1ccccn1` (centres undefined) the viability loss activity score was -0.212% (inactive). For `CC(C)c1ccc(NC(=O)c2ccc(NS(=O)(=O)c3cccs3)cc2)cc1`, the viability loss activity score was 11.3% (inactive). In the case of `CCOC(=O)CCN1N=C(c2ccc(CC)cc2)CCC1=O`, the viability loss activity score is reported as -3.96% (inactive). In the case of `COC(=O)c1ccccc1Oc1c(F)c(F)nc(N2CCOCC2)c1F`, the viability loss activity score is reported as 2.06% (inactive). In the case of `COc1ccc(CN(C)C[C@H]2Oc3c(NC(=O)C4CCCCC4)cccc3C(=O)N([C@@H](C)CO)C[C@@H]2C)cc1`, the viability loss activity score is reported as 0.512% (inactive). With `C=CCNC(=O)/C=C/c1ccc(C(C)C)cc1` the viability loss activity score was -1.64% (inactive). For `O=c1cc(N2CCN(c3ccccc3)CC2)[nH]c(=O)n1-c1ccc(Cl)cc1`, the viability loss activity score was 2.58% (inactive). With `O=c1n(Cc2ccccc2)c2ccccc2n1Cc1ccccc1` the viability loss activity score was 6.4% (inactive). With `CC(C)NC(=O)N(C)C[C@H]1Oc2ccc(NC(=O)CCCCCC(=O)Nc3ccccc3N)cc2C(=O)N([C@@H](C)CO)C[C@@H]1C` the viability loss activity score was -2.79% (inactive). With `O=C(Oc1ccc(Br)cc1)c1ccco1` the viability loss activity score was -1.65% (inactive). For `CCc1ccc(/C=C2\Cc3ccccc3C2=O)cc1`, the viability loss activity score was 4.71% (inactive). With `Cc1ccc(CC2C(=O)N(c3cccc(C(F)(F)F)c3)C(=O)C2C)cc1` (centres undefined) the viability loss activity score was 1.06% (inactive).
